Pf apPOL block: Pf-apPOL DNA polymerase inhibition; Recombinant Pf-apPOL, molecular beacon fluorescence, 1.5 h; inhibition, % at 10 µM; 210,000 tested, 0.25% active; AID 1794808
mHTT-CaM PPI inh: mHTT-calmodulin interaction abrogation; inhibition, % at 15 µM; AlphaScreen His-mHTT/GST-CaM binding, luminescence; P42858; 190,000 tested, 3.6% active;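 further: 0% = both proteins with DMSO and 100% = one protein alone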
Starred values were filed as active, the others as inactive; i = inactive; / = not tested or not shown. Hits are enriched below; roughly 3.6% of the tested compounds scored in any of these assays. No stated cut-off is given here; in the data, active means inhibition above about 50%; inactive means the rest.

SMILES	Pf apPOL block	mHTT-CaM PPI inh
Cc1ccc(CN2C(=O)NC3(CCN(C(=O)c4cc5ccccc5[nH]4)CC3)C2=O)cc1	-0.5	7.7
CCOc1ccc(NC(=O)c2c(NC(=O)CN3CCN(C)CC3)sc3c2CCC3)cc1	-5.9	0.6
O=C(O)CN(C1CCCCC1)S(=O)(=O)c1ccc(Br)cc1	68.4*	-2.0
COc1ccc(-c2ccc(N3C(c4ccsc4)=Cc4ccc(F)cc4C3c3c[nH]c4ccccc34)cc2)cc1 (stereo unspecified)	-4.2	82.4*
Cc1ccc(-n2nc3c(c2NC(=O)c2ccc(F)cc2)CSC3)c(C)c1	57.1*	28.0
CCn1c(/C=C/c2cccnc2)nc2ccccc2c1=O	-1.7	100.0*
CCSc1nc2c(c(=O)[nH]1)C(c1cccnc1)C1=C(CC(C)(C)CC1=O)N2 (stereo unspecified)	-5.0	5.0
CC(C)C(C(=O)Nc1cccc(C(F)(F)F)c1)N1C(=O)c2ccccc2C1=O (stereo unspecified)	-1.2	0.0
Cc1cc(Cl)ccc1NC(=O)c1cn2c(n1)COCC2	-6.6	14.1
CN(C)c1ccc(NC(=O)c2ccc(Br)cc2)cc1	6.9	6.7
CN(CC(=O)N1N=C(c2cccn2C)CC1c1ccccc1)C(=O)C1CCC1 (stereo unspecified)	-0.3	54.6*
COc1ccc(CCNC(=O)N2CC(c3nc(-c4cccs4)no3)C2)cc1	-15.5	-0.6
Cc1[nH]c2ccccc2c1C(=O)CN1CCCCC1	-4.8	-1.3
Cc1cc(NS(=O)(=O)c2ccc(NC(=O)C3C(C=C(Cl)Cl)C3(C)C)cc2)nc(C)n1 (stereo unspecified)	-0.1	62.0*
Cc1cc(N)c(-n2c(C)c3c(C)nnc(C)c3c2C)cc1C	-0.3	87.7*
O=C(NC1CC(O)C(CO)C1)c1ccc(Oc2ccccc2)cc1 (stereo unspecified)	-10.8	1.2
Cc1cc(Cc2cc(C(C)(C)C)c(O)c(C(C)(C)C)c2)c(O)c(C(C)(C)C)c1	/	9.3
CCc1nnc(SCC(=O)Nc2cccc(C(F)(F)F)c2)nc1CC	-1.3	-5.0
O=[N+]([O-])c1ccc(C2Nc3c(I)cccc3C3C=CCC32)cc1 (stereo unspecified)	4.4	49.0
CCOc1cc(OCC)cc(C(=O)Nc2ccccn2)c1	-0.1	-9.2
CC(C)N1Cc2cc(C(=O)N3CCN(c4ccccc4)CC3)sc2C1	-2.2	-5.1
Cc1cc(C(=O)NCCc2ccc(F)cc2)ccc1[N+](=O)[O-]	-8.2	-1.9
COc1ccc(NC(=O)CSc2nc3[nH]ncc3c(=O)n2-c2ccc(Cl)cc2)c(OC)c1	-4.6	25.0
O=C1NC(c2cccs2)Nc2sc3c(c21)CCCC3 (stereo unspecified)	-2.3	7.0
COc1ccc(C(=O)Nc2ccccc2SC)nn1	-3.2	-15.5
SMILES	Pf apPOL block	mHTT-CaM PPI inh
CCc1noc(C2CCCCN2Cc2nc(-c3ccccc3F)no2)n1 (stereo unspecified)	-5.5	-14.8
CCNC(=O)C1CC(c2ccc(F)c(C)c2)CN(C(=O)c2ccccc2)C1 (stereo unspecified)	-3.8	93.3*
Cn1nc(C(=O)NCc2ccccc2)c2c1CCN(C(=O)Cc1ccc(F)cc1)C2	-5.7	78.0*
Nc1ncnc(Sc2nc3ccccc3[nH]2)c1[N+](=O)[O-]	2.6	78.6*
COc1ccc(-c2ccccc2)cc1NCc1ccc(OC)c(OC)c1	-5.7	73.0*
CCC(CC)N1CCN(C(=O)c2ccc3[nH]c4c(c3c2)CN(C(C)=O)CC4)CC1	-5.0	38.3
O=c1oc2c(Br)c(O)c(Br)cc2s1	-6.0	43.0
COCCNC(=O)C1CCN(Cc2cc(OC)c(OC)c(OC)c2)CC1	-5.8	-4.1
O=C(c1ccc(=O)[nH]n1)N1CCN(c2ccc(-c3ccccn3)nn2)CC1	-2.0	100.0*
Cc1ccc(-c2cnc(N3CCCC(C(=O)NC4CC4)C3)nc2)cc1 (stereo unspecified)	0.9	-8.3
O=C(CSc1nc2ccccc2[nH]1)Nc1nncs1	5.6	6.0
O=C(CC1CCN(S(=O)(=O)c2ccc(Br)s2)CC1)NC1CCCC1	7.6	-5.8
Cc1cc(O)c(C(C)C)cc1N=C1CSC(=O)N1	-5.5	53.0*
COCCNC(=O)NCCC1CCN(S(=O)(=O)c2ccc(C)cc2)CC1	3.4	55.4*
Cn1cnnc1C1CCCCN1C(=O)Cc1c[nH]c2ccccc12 (stereo unspecified)	91.3*	3.8
CCn1c(N2CCC(C(=O)N3CCN(c4ccc(F)cc4)CC3)CC2)cc(=O)n(C)c1=O	3.7	70.5*
CC(=O)Nc1ccc(S(=O)(=O)Nc2ccc(C)cc2[N+](=O)[O-])cc1	0.1	50.7*
Clc1ccc(-c2cn3c(n2)CCC3)cc1Cl	-2.7	38.0
COc1ccc(C2CC(O)(c3ccccc3)Oc3c(C)ccc(C)c32)cc1 (stereo unspecified)	-5.7	46.0
CC(=O)N1CCN(c2ccc(Cl)cc2[N+](=O)[O-])CC1C (stereo unspecified)	-5.7	6.0
COc1cccc(NC(=O)c2ccc([N+](=O)[O-])c(C)c2)c1	-2.8	-0.7
CCn1nccc1C(=O)N1CCCC1c1cccc(F)c1 (stereo unspecified)	-4.3	-5.3
C=CCSc1nc(-c2ccccc2)nc2c1CCCC2	-6.4	-50.0
CC(=O)N1CCN(C(=O)c2cc3cn(C(C)C)cc3s2)CC1	-1.3	12.8
O=C1NC(=O)N(c2ccccc2F)C(=O)/C1=C/c1cn(CC(=O)N2CCCC2)c2ccccc12	-0.6	75.0*
SMILES	Pf apPOL block	mHTT-CaM PPI inh
O=C1C(=O)N(Cc2ccc(Br)cc2)c2ccc([N+](=O)[O-])cc21	2.0	24.0
N#Cc1cc2c(N)c(C(=O)Nc3ccccc3Br)sc2nc1N	32.9	20.0
Cc1ccc(C2=NN(C(=O)CN(C)C(=O)C(C)C)C(c3ccc(F)cc3)C2)cc1C (stereo unspecified)	2.8	98.5*
CCc1cccc(N2C=C(C(=O)N3CCOCC3)S(=O)(=O)c3ccc(F)cc32)c1	-1.0	9.1
O=C1NC(=O)[C@H]2[C@@H]1[C@@H](C(=O)c1ccccc1)N1c3ccccc3C=C[C@H]21	/	58.4*
CCn1c(=O)c(N2CCCC(C(=O)NC3CCCCCCC3)C2)nc2ccccc21 (stereo unspecified)	-7.7	63.5*
Cc1nnsc1C(=O)N1CCc2nc(NC(=O)c3ccco3)sc2C1	-7.2	-10.6
COc1ccc(-c2ccccc2)cc1NCc1cc(OC)c(O)c([N+](=O)[O-])c1	2.7	66.1*
COCCCNC(=O)c1cnn2c(C)c(Cc3cc(C)ccc3C)c(C)nc12	-11.2	42.0
COc1cc(O)c(C(CC(=O)N2CCCC2)c2ccc(N(C)C)cc2)c(OC)c1 (stereo unspecified)	-3.9	34.7
CN(C)CC1CN(S(=O)(=O)c2cccc(F)c2)CC12CCOCC2 (stereo unspecified)	-7.8	-4.0
O=C(Cc1ccc(Cl)cc1)N1CCc2[nH]cnc2C1c1ccccn1 (stereo unspecified)	-19.6	90.9*
Cn1cc2c3c(cccc31)CN(C(=O)c1ccc(Br)cc1)CC2	-4.7	54.3*
COc1ccc(-n2nc3c(c2NC(=O)c2cccc(Br)c2)CSC3)cc1	99.8*	45.0
COc1cc(-c2noc(C)c2-c2ccc(-c3cc(C(=O)O)c4ccccc4n3)cc2)cc(OC)c1OC	2.4	12.0
O=C(NCc1ccccc1)NCC(O)c1ccc(C(F)(F)F)cc1 (stereo unspecified)	-32.8	-10.1
CCCC(=O)N1CCC(n2nnc3cc(F)ccc3c2=O)CC1	-10.7	-0.1
O=c1c(C=NCCN2CCOCC2)c(C(F)(F)F)[nH]n1-c1nc2ccccc2s1	2.8	4.0
COc1ccc(C)cc1C(=O)C1CC(C(=O)O)C(C)(C)C1C (stereo unspecified)	58.7*	3.6
CCCCC[C@@H](C)N1C[C@@H](COCc2ccccc2)Oc2cc(N3CCC[C@@H]3CO)ccc2S1(=O)=O	-5.5	21.9
CC(C)(C)C1CCC2(CC1)SCC(=O)N2c1cccc(Cl)c1 (stereo unspecified)	1.1	3.0

Bioassay records: PubChem, University of Kansas High Throughput Screening Laboratory
